Holding throughout (assay): pooled miR-30 sensor sort-seq; sequence = guide strand
What all share (conditions): shRNA

The target of test [1] is KCNRG.
Test [2] has as its target KCNS2.
In test [3] the target is KDELR1.
For test [4], the target named is KCTD3.
Test [5] concerns the target KHDRBS3.
The target in test [6] is KIF25.
Test [7] has as its target KPRP.
Test [8] concerns the target KRT33B.
Test [9] addresses KRT75.
Test [10] addresses KRI1.
Test [11] concerns the target KRT2.
Note: reference of the scale not given here.

TATAGCATTCAGTTTTGTCTTC registered a sensor-assay potency score (higher = more potent) in test [1] of 0.0468.

TTAAACTGAGTTCACTTGGTGA gave a sensor-assay potency score (higher = more potent) in test [2] of -0.682.

In turn, TTTTATAGAAACATACCTGACT returned a sensor-assay potency score (higher = more potent) in [1] of -0.489.

For the sequence TTCTTTGTAGCTGTATTTCAAA, the sensor-assay potency score (higher = more potent) in [2] was -1.

For TCTGGTATGATGATAGTCTCTG, in test [1], the sensor-assay potency score (higher = more potent) turned out to be 0.569.

Turning to TAGAATAGCGTACACGATGGAC, in [2], the sensor-assay potency score (higher = more potent) was -0.475.

TTTGGTGATATAGAGGTAGAAG yielded a sensor-assay potency score (higher = more potent) in [3] of -0.962.

As for TTTGAGTAGCTCTTCTTCGGTT, the sensor-assay potency score (higher = more potent) in [4] was -0.151.

Take TACTCCTTACACCATAACCATA: the sensor-assay potency score (higher = more potent) in test [2] is -1.82.

With TTGAGCAGTAGCAAGATGATGG, the sensor-assay potency score (higher = more potent) in test [3] is -0.401.

As for TAGAAATGCAGCACGTAGGGGA, the sensor-assay potency score (higher = more potent) in [2] came to 0.48.

The sequence TTTAAATTTACAATTACCCTAT displayed a sensor-assay potency score (higher = more potent) in test [4] of 0.0082.

The sequence TGTAGTACAGTCAACAGCCTGG displayed a sensor-assay potency score (higher = more potent) in test [4] of 0.267.

Sequence TTACACCATAACCATAAGGTGC registered a sensor-assay potency score (higher = more potent) in [2] of -1.42.

Regarding TAAATCAACCAGACCGTGGTGA, in test [3], the sensor-assay potency score (higher = more potent) came to 0.82.

TTGCATTTAAAGCTACTCGTTC came in with a sensor-assay potency score (higher = more potent) in test [4] of -0.407.

For the sequence TTGTCTTCAGAAGATACTGTTC, the sensor-assay potency score (higher = more potent) in [1] is -0.478.

As to TTATCTTTCATTCGCAAGGGGA, in test [4], the sensor-assay potency score (higher = more potent) was -0.381.

For the sequence TCGAAGTAGAACTCCCGCTGGA, in test [2], the sensor-assay potency score (higher = more potent) is -0.212.

The sequence TATGATGATAGTCTCTGGTTTT had a sensor-assay potency score (higher = more potent) in [1] of -0.744.

Turning to TATCAATAAATATAGCACCAGT, in [4], the sensor-assay potency score (higher = more potent) is -0.952.

As to TTGTAGTACAGTCAACAGCCTG, the sensor-assay potency score (higher = more potent) in [4] was -1.16.

For TTGAGTAGCTCTTCTTCGGTTG, the sensor-assay potency score (higher = more potent) in [4] is -0.328.

In turn, AGGAACAACATCTTGAACCTGC came in with a sensor-assay potency score (higher = more potent) in test [4] of -0.641.

TGATTCTGTAACACACAGCAAA: the sensor-assay potency score (higher = more potent) in test [4] was -1.06.

As for TAGGGCATTCTTGAAGAACTTG, the sensor-assay potency score (higher = more potent) in [2] was -0.408.

In test [3], TAGACCACCTTCATACACGTGT displayed a sensor-assay potency score (higher = more potent) of 0.283.

On to TGCTCCACGATTTCGAACCTAG, for which, in test [2], the sensor-assay potency score (higher = more potent) was -0.681.

Regarding TTTGTCTTCAGAAGATACTGTT, in test [1], the sensor-assay potency score (higher = more potent) was -0.101.

With TCGTAAGTAGCTTTGAACTTGC, in test [3], the sensor-assay potency score (higher = more potent) is -0.201.

TTTATGGGCATAATAGTCCCTT had a sensor-assay potency score (higher = more potent) in test [2] of -0.514.

In test [2], TTTAAACTGAGTTCACTTGGTG came in with a sensor-assay potency score (higher = more potent) of 0.664.

As to TAGTCCCTTAAATTGACCGAAG, the sensor-assay potency score (higher = more potent) in test [2] was -1.33.

On to TAGTTATAGGAACAACATCTTG, for which the sensor-assay potency score (higher = more potent) in [4] is -1.48.

TTCTAGTGCTGACCAAATGAAA: in [1], the sensor-assay potency score (higher = more potent) was -1.49.

As to TTCGTGATGAGCACTTCAGGGC, in [1], the sensor-assay potency score (higher = more potent) came out at 0.363.

In the case of TAGAAACATACCTGACTCCAGT, the sensor-assay potency score (higher = more potent) in test [1] is -0.214.

TAGAGTGAGATGTAGTTGGTGA yielded a sensor-assay potency score (higher = more potent) in [3] of 0.498.

With TTGAACAGTATACAGGACTGGT, in test [5], the sensor-assay potency score (higher = more potent) was -0.303.

In turn, AGAATCACCAGTAACTTCGCAT showed a sensor-assay potency score (higher = more potent) in test [6] of -0.565.

TATAGCTCTTTCCGCTGCCCGT registered a sensor-assay potency score (higher = more potent) in test [6] of -1.1.

In test [7], TTGTCGTGGTAGAGGACGCGGG yielded a sensor-assay potency score (higher = more potent) of -1.43.

Regarding TGGTCTTAGACTGACATTGAGC, in test [7], the sensor-assay potency score (higher = more potent) is -1.69.

Take TTTTCACATGCATTGGTGGTGG: the sensor-assay potency score (higher = more potent) in test [8] is 0.0181.

Consider TTTCACATGTGTAACAGACGGG, for which the sensor-assay potency score (higher = more potent) in test [9] was 0.696.

In turn, TTGCAAGCTGGAACACTGCTTC yielded a sensor-assay potency score (higher = more potent) in test [9] of 0.132.

TTACTTTCCGCAGCTTCTCCAG displayed a sensor-assay potency score (higher = more potent) in test [10] of -1.11.

In [10], TACAGGGGCTTCCTCTTCCTGT showed a sensor-assay potency score (higher = more potent) of -0.817.

With ATGTCCTCGTAGTCCAGCCGGT, the sensor-assay potency score (higher = more potent) in test [10] was -1.51.

The sequence TTTGTTGAGGATGTAATCCCGC registered a sensor-assay potency score (higher = more potent) in [10] of -0.152.

Regarding TTGTCGATCTGCACCACCAGCC, the sensor-assay potency score (higher = more potent) in [8] is -0.512.

In [9], TATTGTGCTTTGACCTCGGCGA gave a sensor-assay potency score (higher = more potent) of -0.108.

Regarding TAAACCTCCAACACCACCAGGG, the sensor-assay potency score (higher = more potent) in test [11] was determined as 0.275.

As to ATACTGATTCCTGGTCTCGTTC, the sensor-assay potency score (higher = more potent) in [8] was -1.38.

As for TTGCACATTCTTACACTGCTTC, the sensor-assay potency score (higher = more potent) in test [11] was 0.204.

Sequence TATCTTGATCTCTTTCAGGCTG registered a sensor-assay potency score (higher = more potent) in test [11] of 0.155.

On to TTGGACTGCAACTCCACCTTTA, for which the sensor-assay potency score (higher = more potent) in [11] is -0.149.

TTCCTCCACATAACTTTGCGAC returned a sensor-assay potency score (higher = more potent) in test [10] of -0.99.

On to TAACCTTCCTCTCGTAGTCCTT, for which the sensor-assay potency score (higher = more potent) in test [10] is -0.514.

In turn, TTTCCAGAGAGTATCGCAGGTT returned a sensor-assay potency score (higher = more potent) in test [8] of 0.0223.

The record behind these values is the OligoGym collection.
